# Sampled rows, rich in hits. Any-hit rate of the full collection: about 3.1%.
# MBD2 DNA inh: inhibitors of human MBD2 binding to methylated oligonucleotide. inhibition, % at 4.4 µM. AID 686964. Q9UBB5. actives 0.31% (n = 370,000). TR-FRET; in the data active = inhibition above about 13%
# Neddylation inh: inhibitors of human cullin neddylation; calls only at 25 µM; P61081+Q13564; actives 0.58% (n = 360,000); TR-FRET cullin neddylation, biochemical; in the data active = inhibition above about 36%
# Target sequence (P61081 whole entry, looked up): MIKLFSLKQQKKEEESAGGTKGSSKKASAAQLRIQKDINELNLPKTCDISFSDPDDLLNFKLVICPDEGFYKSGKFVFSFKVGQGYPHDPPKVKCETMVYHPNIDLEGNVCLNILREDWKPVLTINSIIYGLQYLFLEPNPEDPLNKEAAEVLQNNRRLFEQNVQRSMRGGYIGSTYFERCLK
# Target sequence (Q13564 whole entry, looked up): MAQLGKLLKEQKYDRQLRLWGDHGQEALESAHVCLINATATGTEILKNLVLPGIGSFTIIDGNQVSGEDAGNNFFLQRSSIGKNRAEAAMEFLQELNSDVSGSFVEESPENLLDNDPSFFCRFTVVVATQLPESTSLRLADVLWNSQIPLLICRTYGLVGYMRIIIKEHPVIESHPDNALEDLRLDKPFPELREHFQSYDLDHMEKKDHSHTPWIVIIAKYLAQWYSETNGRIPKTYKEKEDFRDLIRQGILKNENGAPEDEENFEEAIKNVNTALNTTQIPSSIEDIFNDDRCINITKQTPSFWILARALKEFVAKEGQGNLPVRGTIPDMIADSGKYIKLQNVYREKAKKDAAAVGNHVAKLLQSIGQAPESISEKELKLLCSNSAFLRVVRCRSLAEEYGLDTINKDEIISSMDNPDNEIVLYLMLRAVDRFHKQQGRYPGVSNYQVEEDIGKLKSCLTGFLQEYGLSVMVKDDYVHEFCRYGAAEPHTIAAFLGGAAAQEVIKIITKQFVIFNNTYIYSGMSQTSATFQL
# Rin1 Abl inh: human Rin1-Abl interaction inhibition; actives 0.4% (n = 360,000); inhibition, % at 7.35 µM; P00519+Q13671; TR-FRET Rin1/Abl binding, biochemical; in the data active = inhibition above about 5%, passing the limit was not always enough
# KLK7 zymogen act: activators of human kallikrein-7 zymogen. purified proKLK7, EDANS-DABCYL substrate fluorescence; 100% is mature enzyme control, 0% vehicle. activation, % at 7 µM. actives 0.9% (n = 370,000). AID 652039;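 active = activation above the mean of all tested compounds plus 3 SD, computed per campaign excluding outliers beyond control limits, cut at about 13% in these data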
# LEDGF integ inh: blocks HIV-1 LEDGF/p75-dependent DNA integration. actives 0.64% (n = 370,000). TR-FRET IN-LEDGF/p75 DNA integration, Eu/Cy5. inhibition, % at 3.7 µM;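 active = inhibition above the screen-wide mean plus 3 SD, cut at about 13% in these data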;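 note: signal is the Cy5 over europium emission ratio at 671 and 618 nm; 0% = plate median of compound wells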
# UHRF1 binding: blocks human UHRF1 binding to methylated DNA. actives 0.75% (n = 370,000). AID 687016. UHRF1 binding to methylated oligo, TR-FRET. inhibition, % at 4.4 µM; in the data active = inhibition above about 21%;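 note: UHRF1 SRA domain binding a hemimethylated CpG hairpin DNA probe; 0% = median of test compound wells and 100% = reference inhibitor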
# IN multimer up: HIV-1 integrase multimerization activation, counter-screen; actives 17% (n = 2,000); TR-FRET HIV-1 integrase multimerization, biochemical; activation, % at 7.7 µM; shares compounds with LEDGF integ inh; AID 1053131; in the data active = activation above about 8.9%
# TRFRET interf: counter-screen for LEDGF/p75 integration inhibitors: TR-FRET optical interference; shares compounds with LEDGF integ inh; TR-FRET optical interference counterscreen, HIV-1 IN multimerization; 2,000 tested, under 10 active; inhibition, % at 7.7 µM;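 active = inhibition above the mean over all tested compounds plus 3 SD, which no compound reached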;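 note: 0% = integrase with antibodies and DMSO and 100% = antibodies without integrase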
# LEDGF integ conf: LEDGF/p75-dependent HIV-1 integration inhibition, confirmation. TR-FRET LEDGF/p75-dependent HIV-1 integration, biochemical. inhibition, % at 3.7 µM. shares compounds with LEDGF integ inh. AID 1053136. actives 36% (n = 2,000); in the data active = inhibition above about 14%
# * hit, by the source's call; i = inactive; . = no result given.
SMILES,MBD2 DNA inh,Neddylation inh,Rin1 Abl inh,KLK7 zymogen act,LEDGF integ inh,UHRF1 binding,IN multimer up,TRFRET interf,LEDGF integ conf
Cc1ccc(NC(=O)C(=O)NCC2CCCO2)cc1C (configuration not stated),-0.9,i,1.9,0.3,77.7*,-2.1,-0.3,1.4,-3.1
O=C(C=C1SCCS1)/C=C/c1ccco1,1.6,i,2.5,0.0,14.3*,1.4,5.3,-26.6,35.5*
CCc1ccc(S(=O)(=O)/N=C2\C=C(Nc3cccc(C(=O)O)c3)C(=O)c3ccccc32)cc1,-4.5,i,-0.2,0.3,47.4*,7.1,2.6,-9.3,74.2*
COC(=O)CSc1nnc(NC(=O)c2ccc3c(c2)OCO3)s1,-5.1,i,4.8,-0.2,25.4*,-0.1,0.2,-0.8,-13.4
CN(C)/C=C/c1oc2ccc(O)cc2c1[N+](=O)[O-],-15.8,i,-34.4,0.7,18.3*,-21.8,19.2*,-96.5,7.0
CSc1nnc(CCCCCCCCc2nnc(SC)o2)o1,2.4,i,0.8,0.0,-1.3,0.4,.,.,.
O=S(=O)(c1ccccc1)N(CC(O)Cn1c2ccccc2c2ccccc21)c1ccccc1 (configuration not stated),-3.3,i,-1.3,-0.7,-2.0,1.1,.,.,.
O=C(Nc1ccc(C(=O)O)cc1)/C(=C\c1ccco1)NC(=O)c1ccccc1,1.8,i,-1.5,6.1,6.3,0.6,.,.,.
O=C(NCCN1CCC(n2c(=O)[nH]c3ccccc32)CC1)c1ccccc1C(F)(F)F,-0.1,i,.,-0.8,3.2,-1.3,.,.,.
NC(c1csc(Nc2ccccn2)n1)C1CCCCC1 (configuration not stated),0.4,i,2.2,-0.2,13.8*,-0.9,-0.2,1.0,3.2
Cc1ccc2c(c1)N(C(=O)CCC(=O)NCc1ccccn1)CC(C)O2 (configuration not stated),0.9,i,-2.4,-0.6,-1.6,0.1,.,.,.
C#CCN1C(=O)[C@]2(NCCc3c2[nH]c2ccc(OC)cc32)c2cc(F)ccc21,-5.3,.,.,0.1,1.8,1.0,.,.,.
CC(C)(C)c1ccc(C(=O)N/C(=C\c2ccco2)C(=O)Nc2ccccc2C(=O)O)cc1,6.4,i,0.3,-0.6,20.0*,16.1,1.9,-9.7,25.5*
Cc1oc(C)c2c(=O)ccc3c(c12)OC(N)=C(C#N)C3c1ccccc1 (configuration not stated),-1.1,i,-2.6,1.4,15.0*,5.6,-2.0,7.1,7.7
COC(=O)[C@H]1C[C@H]2[C@@H]3CC[C@H]4C[C@@H](OC)CC[C@]4(C)[C@H]3CC[C@]2(C)[C@@]2(CCCO2)O1,-3.7,i,-0.5,0.2,49.3*,0.9,1.2,-5.9,4.0
Cc1cccc[n+]1CC(=O)c1ccc(Cl)cc1,-0.2,i,-0.3,0.4,-0.2,0.4,.,.,.
O=C1c2ccccc2C(=O)c2c1cccc2N1CCCC1,-4.4,i,-13.3,0.5,30.0*,11.9,3.1,-11.0,2.4
Cc1ccc(S(=O)(=O)N2CCOCC2)cc1NC(=O)COc1cccc(Oc2ccccc2)c1,5.2,i,-2.9,0.9,1.3,-1.4,.,.,.
CC(C)c1ccc(NC(=O)C2C3C=CC4(O3)C2C(=O)N(CCCN2CCOCC2)C4C(=O)NC2CCCCC2)cc1 (configuration not stated),3.6,i,-1.5,0.1,4.4,7.7,.,.,.
O=C(Nc1ccc(F)cc1)NC1CCN(Cc2nnnn2Cc2ccco2)CC1,8.6,i,-1.4,-0.2,13.9*,18.7,-1.1,4.1,-0.7
O=C(NCCc1ccccc1)C(=O)NCC1CCCO1 (configuration not stated),7.5,i,2.6,-0.8,84.1*,2.5,-0.9,4.5,-6.0
O=C1C(O)=C(O)C(=O)c2ccccc21,-1.0,i,23.6*,3.4,16.4*,7.2,2.8,-9.6,40.9*
COc1cccc(C(=O)N/N=C(/CCC(=O)O)c2ccccc2)c1,-6.4,i,-3.1,-0.5,0.2,-1.1,.,.,.
O=C(Nc1cccc(Cl)c1)NC1CC2CCC(C1)N2Cc1cccs1 (configuration not stated),-3.2,i,3.8,0.1,2.8,-0.1,.,.,.
CC(C)(C)OC(=O)N1Cc2ccccc2C[C@H]1C(=O)NC1CCCC1,0.6,i,3.1,0.6,52.7*,-0.7,0.0,0.2,-1.6
SMILES,MBD2 DNA inh,Neddylation inh,Rin1 Abl inh,KLK7 zymogen act,LEDGF integ inh,UHRF1 binding,IN multimer up,TRFRET interf,LEDGF integ conf
COc1ccc(/C=C2\C(=O)NC(=O)c3ccccc32)cc1OC,-8.1,.,5.2,0.2,29.5*,6.5,16.3*,-62.1,65.5*
CC1=C(C(=O)N2CCOCC2)C(c2ccc(O)cc2)NC(=S)N1 (configuration not stated),-4.3,i,-0.2,0.3,-0.9,0.8,.,.,.
CN1C(C(=O)NCc2cccc(C(F)(F)F)c2)CC2Cn3c(nc4ccccc43)C21 (configuration not stated),2.0,i,4.1,0.3,15.1*,-2.1,0.2,-0.6,-12.7
C#CCNC(=O)C1=C[C@H](c2ccc(Br)cc2)[C@@H](CCCO)[C@H](OCC)O1,-3.9,i,0.1,-0.1,1.6,-1.0,.,.,.
CCOC(=O)C1=CCC(c2ccccc2C)N(S(=O)(=O)c2ccc(C)cc2)C1 (configuration not stated),5.8,i,-2.0,0.8,-11.2,-0.8,.,.,.
CC(C)C1CC(N(C)C)=CC(=S)N1 (configuration not stated),-1.1,.,.,-0.2,0.9,-5.8,.,.,.
Cc1ccc(CNC(=O)c2cc3c(=O)n4ccccc4nc3n(Cc3ccco3)c2=N)cc1,-4.5,.,0.2,-4.2,15.5*,-4.3,9.2*,-33.3,21.2*
CCCNC(=O)c1cc(C2CCCN(S(=O)(=O)c3cccc4cccnc34)C2)on1 (configuration not stated),0.5,i,1.4,-0.4,37.0*,-0.8,-4.1,14.6,0.7
COc1ccccc1NC(=O)COC(=O)c1ccc([N+](=O)[O-])s1,5.2,i,-3.3,0.0,16.6*,1.9,0.3,-1.5,44.3*
COc1ccc(N)c2c1OCCC2=O,-2.5,i,-1.9,0.4,19.2*,7.2,-0.6,2.0,-5.2
Cc1onc(-c2c(Cl)cccc2Cl)c1-c1nc2cc(Cl)ccc2c(=O)o1,8.2,i,3.0,0.2,80.9*,0.2,-1.5,7.7,-1.8
CCc1ccc(Nc2n[n+](C)c(-c3ccncc3)s2)cc1,-2.3,i,-0.7,-0.6,42.2*,-2.4,-0.4,2.1,-6.1
